Assays:
Assay in all cases: growth AUC relative to DMSO control (median of replicates) (fraction); higher = more growth (less inhibition), active = hit call of the paper
Conditions in all cases: 20 µM; 24 h;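 active = AUC reduced over 20% with Padj below 0.05 in at least 2 of 3 replicates; inactive = otherwise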
Coprococcus comes = system: Coprococcus comes
In short: (§1)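 For each compound at 20 µM (1% DMSO), gut bacterial monocultures seeded at OD600 0.05 grew anaerobically in mGAM at 37 °C in round-bottom 96-well plates. Hourly OD600 readings over 24 h gave growth curves whose minimum OD was set to 0. Area under these curves was normalised to the plate median of solvent-only wells, or to row and column medians on the industrial chemical plate. Values are medians of three biological replicates grown on separate days.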

Escherichia coli ED1a = system: Escherichia coli ED1a
In short: as §1

Escherichia coli IAI1 = system: Escherichia coli IAI1
In short: as §1

Eubacterium rectale = system: Eubacterium rectale
In short: as §1

[1] = system: Fusobacterium nucleatum subsp. animalis
In short: as §1

Lactobacillus gasseri = system: Lactobacillus gasseri
In short: as §1

Lactobacillus paracasei = system: Lactobacillus paracasei
In short: as §1

Odoribacter splanchnicus = system: Odoribacter splanchnicus
In short: as §1

[2] = system: Parabacteroides distasonis
In short: as §1

Parabacteroides merdae = system: Parabacteroides merdae
In short: as §1

Roseburia intestinalis = system: Roseburia intestinalis
In short: as §1

Streptococcus salivarius = system: Streptococcus salivarius
In short: as §1

Measured: growth AUC

C#CCC1=C(C)C(OC(=O)C2C(C=C(C)C)C2(C)C)CC1=O (stereo unspecified)
inactive: Coprococcus comes 0.997 | Escherichia coli ED1a 1.02 | Escherichia coli IAI1 1 | Eubacterium rectale 1.03 | [1] 1.06 | Lactobacillus gasseri 0.998 | Lactobacillus paracasei 1 | Odoribacter splanchnicus 1.11 | [2] 0.952 | Parabacteroides merdae 0.946 | Roseburia intestinalis 0.921 | Streptococcus salivarius 0.959

CC(C)NC(=O)N1CC(=O)N(c2cc(Cl)cc(Cl)c2)C1=O
inactive: Coprococcus comes 1.01 | Escherichia coli ED1a 1.03 | Escherichia coli IAI1 0.983 | Eubacterium rectale 0.995 | [1] 0.948 | Lactobacillus gasseri 1.09 | Lactobacillus paracasei 0.991 | Odoribacter splanchnicus 1 | [2] 0.979 | Parabacteroides merdae 1 | Roseburia intestinalis 1.07 | Streptococcus salivarius 1.05

CSc1nnc(C(C)(C)C)c(=O)n1N
inactive: Coprococcus comes 1.07 | Escherichia coli ED1a 1.04 | Escherichia coli IAI1 1.01 | Eubacterium rectale 0.997 | [1] 1.03 | Lactobacillus gasseri 1.06 | Lactobacillus paracasei 1.03 | Odoribacter splanchnicus 1.05 | [2] 1.02 | Parabacteroides merdae 1.01 | Roseburia intestinalis 1.06 | Streptococcus salivarius 1.01

CNC(=O)O/N=C(\C)C(C)S(C)(=O)=O (stereo unspecified)
inactive: Coprococcus comes 1.02 | Escherichia coli ED1a 0.961 | Escherichia coli IAI1 0.979 | Eubacterium rectale 1.03 | [1] 0.972 | Lactobacillus gasseri 0.905 | Lactobacillus paracasei 0.894 | Odoribacter splanchnicus 1.11 | [2] 0.955 | Parabacteroides merdae 0.956 | Roseburia intestinalis 0.95 | Streptococcus salivarius 0.972

CCOc1cc(OP(=S)(OC)OC)nc(CC)n1
inactive: Coprococcus comes 0.984 | Escherichia coli ED1a 1 | Escherichia coli IAI1 1.01 | Eubacterium rectale 1.04 | [1] 1.04 | Lactobacillus gasseri 0.996 | Lactobacillus paracasei 1.05 | Odoribacter splanchnicus 0.987 | [2] 0.951 | Parabacteroides merdae 0.979 | Roseburia intestinalis 0.98 | Streptococcus salivarius 0.983

CCCCCCCCCCCCCN1CC(C)OC(C)C1 (stereo unspecified)
inactive: Coprococcus comes 0.999 | Escherichia coli ED1a 1.01 | Escherichia coli IAI1 0.966 | Eubacterium rectale 0.991 | [1] 0.964 | Lactobacillus gasseri 0.937 | Lactobacillus paracasei 1.08 | Odoribacter splanchnicus 0.984 | [2] 0.984 | Parabacteroides merdae 0.973 | Roseburia intestinalis 0.937 | Streptococcus salivarius 1.01

O=C(O)COc1nc(Cl)c(Cl)cc1Cl
inactive: Coprococcus comes 0.867 | Escherichia coli ED1a 0.971 | Escherichia coli IAI1 1.01 | Eubacterium rectale 1.15 | [1] 1.1 | Lactobacillus gasseri 0.818 | Lactobacillus paracasei 1.01 | Odoribacter splanchnicus 0.992 | [2] 0.781 | Parabacteroides merdae 1.01 | Roseburia intestinalis 1.01 | Streptococcus salivarius 1.01

CCSC(C)CC1CC(=O)C(/C(CC)=N/OC/C=C/Cl)=C(O)C1 (mixture of isomers)
inactive: Coprococcus comes 1.06 | Escherichia coli ED1a 1.03 | Escherichia coli IAI1 1.01 | Eubacterium rectale 1.03 | [1] 1.1 | Lactobacillus gasseri 0.865 | Lactobacillus paracasei 1.06 | Odoribacter splanchnicus 1.02 | [2] 0.958 | Parabacteroides merdae 1.02 | Roseburia intestinalis 1.01 | Streptococcus salivarius 0.919

CC(Oc1ccc(Oc2nc3ccc(Cl)cc3o2)cc1)C(=O)O (racemic)
inactive: Coprococcus comes 1.05 | Escherichia coli ED1a 1.02 | Escherichia coli IAI1 0.997 | Eubacterium rectale 1.03 | [1] 1.12 | Lactobacillus gasseri 1.04 | Lactobacillus paracasei 1.07 | Odoribacter splanchnicus 0.923 | [2] 1.04 | Parabacteroides merdae 0.97 | Roseburia intestinalis 1.12 | Streptococcus salivarius 0.999

CCCN(CC)CC1COC2(CCC(C(C)(C)C)CC2)O1 (stereo unspecified)
inactive: Coprococcus comes 0.993 | Escherichia coli ED1a 1 | Escherichia coli IAI1 0.959 | Eubacterium rectale 0.987 | [1] 0.899 | Lactobacillus gasseri 1.04 | Lactobacillus paracasei 0.947 | Odoribacter splanchnicus 0.978 | [2] 0.966 | Parabacteroides merdae 0.965 | Roseburia intestinalis 1.03 | Streptococcus salivarius 0.96

CN(C)C(CSS(=O)(=O)[O-])CSS(=O)(=O)[O-].[Na+].[Na+]
inactive: Coprococcus comes 0.999 | Escherichia coli ED1a 0.983 | Escherichia coli IAI1 0.998 | Eubacterium rectale 1.47 | [1] 1.18 | Lactobacillus gasseri 1 | Lactobacillus paracasei 1.01 | Odoribacter splanchnicus 0.951 | [2] 0.978 | Parabacteroides merdae 0.998 | Roseburia intestinalis 1.24 | Streptococcus salivarius 0.961

COP(=S)(NC(C)C)Oc1ccc(C)cc1[N+](=O)[O-] (stereo unspecified)
inactive: Coprococcus comes 1.03 | Escherichia coli ED1a 0.997 | Escherichia coli IAI1 0.996 | Eubacterium rectale 0.933 | [1] 1.06 | Lactobacillus gasseri 1.03 | Lactobacillus paracasei 1.06 | Odoribacter splanchnicus 0.998 | [2] 0.972 | Parabacteroides merdae 0.973 | Roseburia intestinalis 1.01 | Streptococcus salivarius 1.02

CC(C)[C@@H](Nc1ccc(C(F)(F)F)cc1Cl)C(=O)OC(C#N)c1cccc(Oc2ccccc2)c1 (stereo partly specified)
inactive: Coprococcus comes 0.988 | Escherichia coli ED1a 1 | Escherichia coli IAI1 1.05 | Eubacterium rectale 1.04 | [1] 1.06 | Lactobacillus gasseri 1.02 | Lactobacillus paracasei 1.04 | Odoribacter splanchnicus 1.05 | [2] 1.09 | Parabacteroides merdae 1.03 | Roseburia intestinalis 0.961 | Streptococcus salivarius 1.01
